Source: PubChem BioAssay (NCATS)
“And” between values parts separate entries of the source, which are not always exact repeats. Identical values can stand only once. Inconclusive results are not listed. The source made the active and inactive calls. Calls come from the whole dose curve.

Assay: qHTS Assay for Lipid Storage Modulators (AID 1519); for activity change, negative = inhibition: % is set by controls: 0 for no effect and ±100 for the full control effect
Settings: Drosophila S3 cells, BODIPY lipid droplet/cell ratio, laser cytometry, cells loaded with oleic acid
Source text: NIH Molecular Libraries Probe Production Centers Network [MLPCN]
NIH Chemical Genomics Center [NCGC]
Assay Submitter (PI): Beller, Mathias; Max-Planck-Institut fur Biophysikalische Chemie
NCGC Assay Overview: Storing lipids as a reservoir for energy or the anabolism of elementary metabolites is a common feature of probably all cells and is conserved from bacteria to humans. The universal cellular lipid storage organelle is the so-called lipid storage droplet (LD). Although ubiquitous, LDs share a simple structure composed of a hydrophobic core that harbors the storage lipids, which is shielded by a droplet-specific phospholipid monolayer to which proteins are attached. The current model of LD biogenesis involves an incorporation of the lipid core into the membrane leaflets of the endoplasmic reticulum (ER) followed by a subsequent budding-like maturation of a LD, which ultimately pinches off. Once released, LD volume can increase by localized lipogenesis or fusion of existing droplets. Storage lipids are re-mobilized enzymatically by lipase activity. Lipase regulation in the adipocyte is heavily studied and involves multiple components including catecholamine signaling, the LD-associated proteins Perilipin and comparative gene identification-58 (CGI-58) and at least two lipases named hormone sensitive lipase (HSL) and adipocyte triglyceride lipase (ATGL). LD regulation outside of the adipocyte is poorly understood and only few components are known. However, there is an urgent need to learn more about ectopic fat depots as mislocalized storage of lipids, for example in the liver or muscle, is an eminent health problem associated with insulin resistance or the metabolic syndrome. We developed a laser-scanning cytometer assay to enable 1,536-well screening and combined the results of the small molecules screen with an RNAi database based on lipid storage.
NCGC Assay Protocol Summary:
We dispensed 4 uL of cells at 1.25 x 10^6 cells/mL into LoBase Aurora COC 1,536-well plates (black walled, clear bottom) with a bottle-valve solenoid-based dispenser (Aurora) to obtain 5,000 cells/well. Triacsin C (Sigma-Aldrich T-4540), an inhibitor of long-chain fatty acyl CoA synthetase that blocks synthesis of triglycerides, was used as a positive control for lipid under-storage. A total of 23 nL of compound solution of different concentrations were transferred to the assay plates using a Kalypsys pin tool equipped with a 1,536-pin array containing 10-nL slotted pins (FP1S10, 0.457-mm diameter, 50.8 mm long; V&P Scientific). One microliter of oleic acid (400 uM) was added, and the plate was lidded with stainless steel rubber gasket lined lids containing pinholes. […] Fluorescence was detected by excitation of the fluorophores with a 488-nm laser on an Acumen Explorer (TTP Lab Tech). The total intensity in channel 1 (500-530 nm) reflected lipid droplet accumulation. […] The ratio of the total intensity in PMT channel 1 over total intensity of channel 3 was also calculated. Percent activity was computed relative to an internal control (100% inhibited lipid droplet deposition due to the presence of 20 uM Triacsin C), which was added to 32 wells/plate.

[1] = measured here: cell count channel max response
[2] = measured here: lipid channel max response

SMILES	activity change, negative = inhibition (at 25.7 µM (top of the series))	activity change, negative = inhibition (at 57.5 µM (top of the series))	max response [1]	max response [2]
c1cncc([C@@H]2CCCCN2)c1	-0.77% (inactive)	-0.69% (inactive)	-8.06% and -15.1%	-8.76% and -13.6%
CN1C[C@H](CNC(=O)OCc2ccccc2)C[C@H]2c3cccc4c3c(cn4C)C[C@@H]21	-3.64% (inactive)	–	-21.4%	-20.5%
C[C@]12N[C@@H](Cc3ccccc31)c1ccccc12	1.12% (inactive) and -0.257% (inactive)	2.32% (inactive) and -0.0802% (inactive)	11.5% [middle of 4 runs]	12.1% [middle of 4 runs]
N[C@H](Cc1o[nH]c(=O)c1Cl)C(=O)O	–	-0.357% (inactive)	4.55%	4.87%
COc1ccc(-n2nc(C(F)(F)F)cc2-c2ccc(Cl)cc2)cc1	–	-0.483% (inactive)	-38.3%	-37.8%
O=c1ccc2c(O)c3ccoc3cc2o1	–	15.3% (inactive)	7.8%	27.4%
C=C(C)[C@H]1CN[C@H](C(=O)O)[C@@H]1CC(=O)O	–	2.85% (inactive)	-5.55%	-4.1%
O=C(O)[C@@H]1C[C@H]2C[C@@H](CP(=O)(O)O)CC[C@H]2CN1	–	-1.59% (inactive)	-9.16%	-11.2%
CC(C)[C@@H]1CN[C@H](C(=O)O)[C@@H]1CC(=O)O	–	5.36% (inactive)	14.8%	17.2%
CCC1CN2CCC1CC2C(O)c1ccnc2ccccc12 (stereo unspecified)	–	-3.02% (inactive)	-1.23%	-3.67%
CC(C)(C)c1o[nH]c(=O)c1C[C@H](N)C(=O)O	–	1.88% (inactive)	-7.92%	-7.95%
Clc1ccc([C@@H]2C[C@H]3CC[C@@H]2N3)cn1	–	-3.65% (inactive)	0.171%	-1.79%
C[C@@H](C(=O)OC1C[C@H]2CC[C@@H](C1)N2C)c1ccc(Br)cc1 (stereo partly specified)	–	2.43% (inactive)	12.6%	16.9%
